From publication PMC5540273 (PLoS ONE, 2017)

Tested on: FLT4
Details: concentration: 1 μM,replicates: in singlicate; n = 1
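Also: KINOMEscan kinase panel screen.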

| SMILES | %Inh |
| --- | --- |
| COc1ccc(Nc2nccc(N3CCC(NC(=O)c4cccc(C#N)c4)C3)n2)cc1 (stereo not drawn) [GSK1379730] | 22% |
| C[C@@H](Oc1cc(-n2cnc3cc(-c4cnn(C)c4)ccc32)sc1C(N)=O)c1ccccc1Cl [GSK580432] | 99.8% |
| O=C(Nc1n[nH]c2cc(-c3ccco3)ccc12)C1CC1 [SB-737447] | 0% |
| COC(=O)Nc1nc2cc(Oc3ccc(NC(=O)Nc4cc(C(F)(F)F)ccc4Cl)cc3)ccc2[nH]1.Cl [GW697465] | 99.4% |
| Cc1cccc2c(-c3ccncc3)c(-c3ccc(F)cc3)nn12.Cl [GW461487] | 0% |
| O=c1[nH]cc(-c2ccc(O)cc2)c2sc(-c3ccncc3)cc12 [GSK1033723] | 1% |
| COc1cccc(CNC(=O)NC2CCN(c3ccnc(Nc4cc(OC)c(OC)c(OC)c4)n3)C2)c1 (stereo not drawn) [GSK1379765] | 23% |
| COc1cccc(OC)c1C(=O)Nc1cccc(-c2nn3ccccc3c2-c2ccnc(Nc3cccc(F)c3)n2)c1 [GSK361065] | 27% |
| CC(=O)Nc1nc2cnc(Nc3cc(NC(=O)c4cccc(CC(C)(C)C#N)c4)ccc3C)nc2s1 | 73% |
| CC(C)S(=O)(=O)N1CCN(Cc2ccc3c(c2)nc(NC(=O)c2ccsc2)n3C[C@H](O)c2ccccc2)CC1 [GW635815] | 0% |
| Cc1ccc(Nc2ccnc(Nc3ccc4c(c3)CS(=O)(=O)C4)n2)cc1O.Cl [GW579362] | 100% |
| Cc1nnc(-c2ccc3occ(-c4ccc(S(C)=O)cc4)c3n2)o1 (stereo not drawn) | 0% |
